Data: ChEMBL document CHEMBL1157539, “Thousands of chemical starting points for antimalarial lead identification” (Nature, 2010)
Where “and” joins values, the source holds several entries; their conditions need not be identical. Equal values may be shown once.

Legend:
Assay type in all cases: functional
[1] = test system: Plasmodium falciparum; experiment: GSK_TCMDC: Inhibition of Plasmodium falciparum 3D7 in whole red blood cells, using parasite LDH activity as an index of growth. Test compounds present at 2uM
[2] = test system: Plasmodium falciparum; experiment: GSK_TCMDC: Inhibition of Plasmodium falciparum Dd2 in whole red blood cells, using parasite LDH activity as an index of growth. Test compounds present at 2uM
[3] = test system: HepG2; experiment: GSK_TCMDC: Percent inhibition of human HepG2 cell line. Test compounds present at 10uM.

SMILES	Inhibition [1]	Inhibition [2]	Inhibition [3]
CC(Cc1ccc(SCCSc2ccccc2)cc1)NCC(O)c1cccc(Cl)c1 (stereo unspecified)	98%	96%	4%
CC[C@H]1CN2CC[C@@H]1C[C@H]2[C@H](O)c1cc(N2CCCC(C)(C)C2)nc2ccc(OC)cc12	100%	72%	25%
CCOC(=O)CCCN1C(=O)CN=C(c2ccccc2)c2cc(Cl)ccc21	97%	47%	54%
CC[C@H]1CN2CC[C@H]1C[C@H]2[C@H](O)c1cc(-c2ccc(F)cc2C)nc2ccc(OC)cc12.Cl	99%	100%	0%
O=C(/C=C/c1cccc2ccccc12)NC1CCC(CN2CCC(c3c[nH]c4ccccc34)CC2)CC1 (stereo unspecified)	100%	72% and 66%	45% and 53%
COCCNCc1ccc(-c2ccc(CN(C(=O)Nc3ccccc3)C3CCN(Cc4ccccc4)CC3)cc2)cc1.O=C(O)C(F)(F)F	98%	39%	16%
CC[C@H]1CN2CC[C@H]1C[C@@H]2[C@@H](O)c1ccnc2ccc(OC)cc12.Cl	100%	95%	0%
CC(=O)Nc1ccc2[nH]cc(C3CCN(CC4CCN(C(=O)/C=C/c5ccc(Cl)c(Cl)c5)CC4)CC3)c2c1	96%	41%	10%
Br.CNCCc1c(O)ccc2ccccc12	94%	0%	6%
C/C=C1\CN2CC[C@H]1C[C@H]2[C@H](O)c1ccnc2ccc(O)cc12	98%	0%	0%
CC[C@H]1CN2CC[C@@H]1C[C@H]2[C@H](O)c1cc(N2CCC(O)CC2)nc2ccc(OC)cc12	99%	92%	15%
CC[C@H]1CN2CC[C@@H]1C[C@H]2[C@H](O)c1ccnc2ccc(OC)cc12	100%	61%	0%
Oc1cc2c(cc1CN1CCN(Cc3ccccc3)CC1)CCC2	98%	92%	1%
O=C(NC1CCC(CN2CCC(c3c[nH]c4ccccc34)CC2)CC1)NC12CC3CC(CC(C3)C1)C2 (stereo unspecified)	96%	46%	37%
CC[C@H]1CN2CC[C@@H]1C[C@H]2[C@H](O)c1cc(-c2ccc(F)cc2)nc2ccc(O)cc12.Cl	99%	99%	25%
O=C(/C=C/c1ccc(Cl)c(Cl)c1)NCC1CCCC(CN2CCC(c3c[nH]c4ccccc34)CC2)C1 (stereo unspecified)	98%	43%	61%

SMILES	Inhibition [1]	Inhibition [2]	Inhibition [3]
O=C(c1cc(C(=O)NCc2ccc(Cl)cc2)c(=O)n(Cc2ccc(Cl)cc2)c1)c1cc(F)ccc1O	93%	2%	7%
O=C(NC1CCC(CN2CCC(c3c[nH]c4ccccc34)CC2)CC1)c1ccc(-c2cc(C(F)(F)F)ccc2Cl)o1 (stereo unspecified)	100%	34%	5%
CSc1ccc(C[C@@H](C)NC[C@H](O)c2cccc(Cl)c2)cc1.Cl	97%	96%	8%
O=C(Nc1ccc(Cl)c(Cl)c1)N1CCC(CN2CCC(c3c[nH]c4ccccc34)CC2)CC1	100%	69%	46%
O=C(/C=C/c1ccc(Cl)c(Cl)c1)NC1CCC(CN2CCC(c3c[nH]c4cc(O)ccc34)CC2)CC1 (stereo unspecified)	100%	98%	18%
Cc1ccc2[nH]cc(C3CCN(CC4CCC(NC(=O)/C=C/c5ccc(Cl)c(Cl)c5)CC4)CC3)c2c1 (stereo unspecified)	100% and 94%	86% and 46%	37% and 29%
COCCNCc1cccc(-c2ccc(CN(C(=O)NC3CCCCC3)C3CCN(Cc4ccccc4)CC3)cc2)c1.O=C(O)C(F)(F)F	100%	31%	32%
Oc1ccc(CN2CCN(CCOC(c3ccccc3)c3ccc(Cl)cc3)CC2)cc1Cl (stereo unspecified)	98%	97%	11%
CNCCCCCCc1ccc(CC(C)NCC(O)c2cccc(Cl)c2)cc1.Cl (stereo unspecified)	94%	76%	22%
O=C(/C=C/c1ccc(F)c(C(F)(F)F)c1)N1CCC(CN2CCC(c3c[nH]c4ccccc34)CC2)CC1	98%	1%	23%
CCOC(C(=O)OCC1CCCN1C)(c1ccccc1)c1ccccc1 (stereo unspecified)	97%	3%	13%
COC(=O)c1ccc(CC(C)NCC(O)c2cccc(C(F)(F)F)c2)c(Cl)c1 (stereo unspecified)	99%	98%	0%
S=C(NCC1CCCCC1)NC1CCC(CN2CCC(c3c[nH]c4ccccc34)CC2)CC1 (stereo unspecified)	88%	10%	29%
CC[C@@]1(O)C(=O)OCc2c1cc1n(c2=O)Cc2c-1nc1cc3c(cc1c2CN1CCOCC1)OCO3.O=C(O)C(F)(F)F	89%	80%	81%
CC(=O)C1(c2ccccc2)CCN(CCC2(c3ccc(Cl)c(Cl)c3)CN(C(=O)c3cccc(Cl)c3)CCO2)CC1 (stereo unspecified)	90%	61%	37%
CC(=O)C1(c2ccccc2)CCN(CCC2(c3ccc(Cl)c(Cl)c3)CN(C(=O)Nc3cc(F)cc(F)c3)CCO2)CC1 (stereo unspecified)	86%	20%	2%
